Measurements from article PMC7826789 (International Journal of Molecular Sciences, 2021).

Legend:
Conditions in all cases: Compound Concentration (nM):1000
FLT3(K663Q) = tested on: FLT3(K663Q)
FLT3(N841I) = tested on: FLT3(N841I)
FLT3(R834Q) = tested on: FLT3(R834Q)
FLT3-autoinhibited = tested on: FLT3-autoinhibited
FLT3 = tested on: FLT3
FLT4 = tested on: FLT4
FRK = tested on: FRK
FYN = tested on: FYN
GAK = tested on: GAK
GCN2(Kin.Dom.2,S808G) = tested on: T1, GCN2(Kin.Dom.2,S808G)
T1 construct: gene EIF2AK4

GRK1 = tested on: GRK1
GRK2 = tested on: T2, GRK2
T2 construct: gene ADRBK1

GRK3 = tested on: T3, GRK3
T3 construct: gene ADRBK2

GRK4 = tested on: GRK4
GRK7 = tested on: GRK7
GSK3A = tested on: GSK3A
GSK3B = tested on: GSK3B
HASPIN = tested on: T4, HASPIN
T4 construct: gene GSG2

HCK = tested on: HCK
HIPK1 = tested on: HIPK1
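Note: KINOMEscan scanMAX binding as percent activity remaining versus control; lower means stronger binding.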

Row | Compound | Percent Control (FLT3(K663Q)) [%] | Percent Control (FLT3(N841I)) [%] | Percent Control (FLT3(R834Q)) [%] | Percent Control (FLT3-autoinhibited) [%] | Percent Control (FLT3) [%] | Percent Control (FLT4) [%] | Percent Control (FRK) [%] | Percent Control (FYN) [%] | Percent Control (GAK) [%] | Percent Control (GCN2(Kin.Dom.2,S808G)) [%] | Percent Control (GRK1) [%] | Percent Control (GRK2) [%] | Percent Control (GRK3) [%] | Percent Control (GRK4) [%] | Percent Control (GRK7) [%] | Percent Control (GSK3A) [%] | Percent Control (GSK3B) [%] | Percent Control (HASPIN) [%] | Percent Control (HCK) [%] | Percent Control (HIPK1) [%]
1 | COc1ccc2cc(-c3c(-c4ccncc4)nc(-c4ccc(S(C)(=O)=O)cc4C)n3C)ccc2c1 [SB-633825] | 93 | 96 | 95 | 100 | 92 | 54 | 76 | 78 | 59 | 100 | 70 | 81 | 63 | 100 | 94 | 100 | 100 | 94 | 72 | 77
2 | CN(C)CCNC(=O)Nc1ccc(N(C)c2ccnc(Nc3ccc(CS(C)(=O)=O)cc3)n2)cc1.Cl [GW830900A] | 89 | 5.6 | 16 | 27 | 2.9 | 54 | 99 | 93 | 13 | 100 | 89 | 100 | 89 | 7.1 | 96 | 100 | 85 | 100 | 100 | 88
3 | Nc1ncnc2occ(-c3ccc(NC(=O)Nc4cc(C(F)(F)F)ccc4F)cc3)c12 [GW770249X] | 0.5 | 0 | 0 | 33 | 0.1 | 0.7 | 12 | 95 | 100 | 99 | 100 | 100 | 98 | 100 | 100 | 23 | 100 | 100 | 74 | 51
4 | COc1cc2ncnc(Nc3ccc4c(cnn4Cc4ccccc4)c3)c2cc1OC.Cl [GW282449A] | 49 | 47 | 83 | 100 | 45 | 95 | 100 | 100 | 90 | 100 | 100 | 100 | 100 | 100 | 100 | 100 | 100 | 99 | 21 | 100
5 | COc1cccc(-n2ncc3c(N/N=C/c4ccncc4)ncnc32)c1 [GW784752X] | 75 | 36 | 77 | 85 | 76 | 100 | 100 | 75 | 48 | 65 | 99 | 84 | 100 | 88 | 87 | 16 | 2.5 | 75 | 100 | 28
6 | Cl.O=C(Nc1ccc(Oc2ccc3[nH]c(NC(=O)c4ccco4)nc3c2)cc1)Nc1cc(C(F)(F)F)ccc1F [GW683134A] | 0.6 | 8.4 | 5.6 | 92 | 1.3 | 1.5 | 40 | 71 | 100 | 90 | 100 | 100 | 100 | 100 | 100 | 100 | 88 | 100 | 41 | 100
7 | Cc1cc(O)cc(C)c1/C=C/c1cncc(C(N)=O)c1 [GW435821X] | 99 | 100 | 81 | 100 | 95 | 100 | 45 | 70 | 75 | 100 | 95 | 100 | 100 | 100 | 100 | 96 | 100 | 55 | 38 | 100
8 | CC1=C(C(=O)Nc2ccc3[nH]ncc3c2)C(c2ccc3ccccc3c2)CC(=O)N1 (stereo not shown) [GSK270822A] | 100 | 80 | 98 | 100 | 89 | 100 | 61 | 83 | 90 | 100 | 78 | 38 | 17 | 100 | 100 | 100 | 100 | 96 | 68 | 87
9 | CCc1ccc(Oc2nccc(-c3c(-c4ccc(F)cc4)ncn3C3CCNCC3)n2)cc1 [SB-242719] | 96 | 69 | 90 | 100 | 71 | 95 | 99 | 96 | 84 | 100 | 92 | 94 | 90 | 100 | 100 | 97 | 100 | 86 | 99 | 80
10 | NS(=O)(=O)c1ccc(N/N=C2\C(=O)Nc3ccc(C(=O)NCCc4c[nH]cn4)cc32)cc1 [GW300660X] | 100 | 100 | 45 | 100 | 90 | 100 | 100 | 100 | 100 | 100 | 80 | 100 | 99 | 100 | 100 | 50 | 19 | 3.6 | 100 | 25
11 | Cl.O=C(Nc1ccc(Oc2ccc3[nH]c(NC(=O)c4ccccc4)nc3c2)cc1)Nc1cc(C(F)(F)F)ccc1F [GW709042A] | 2.6 | 0 | 15 | 90 | 2.4 | 12 | 71 | 100 | 100 | 84 | 99 | 100 | 97 | 100 | 100 | 100 | 99 | 92 | 71 | 94
12 | COc1ccc(COc2ccc(Cc3cnc(N)nc3N)cc2OC)cc1 [GW632580X] | 79 | 75 | 97 | 99 | 100 | 90 | 100 | 100 | 95 | 100 | 93 | 97 | 93 | 100 | 100 | 95 | 95 | 88 | 90 | 100
13 | COc1cc(C)c(N(C)C(=O)CN(C)C)cc1Nc1nc(Nc2cccc(F)c2C(N)=O)c2cc[nH]c2n1 [GSK2219385] | 100 | 93 | 100 | 100 | 91 | 100 | 100 | 100 | 56 | 100 | 69 | 100 | 80 | 100 | 70 | 100 | 100 | 41 | 100 | 71
14 | C[C@@H](Oc1cc(-n2cnc3ccc(OC4CCN(C)CC4)cc32)sc1C(N)=O)c1ccccc1Cl [GSK579289A] | 17 | 8.1 | 18 | 87 | 18 | 81 | 93 | 86 | 69 | 39 | 75 | 86 | 78 | 37 | 85 | 98 | 100 | 55 | 91 | 61
15 | O=C1Nc2ccc(C(=O)c3ccco3)cc2C1=Cc1cc(Cl)c(O)c(Cl)c1 [GW406108X] | 83 | 54 | 73 | 84 | 71 | 100 | 100 | 92 | 5.9 | 71 | 60 | 100 | 97 | 100 | 65 | 67 | 69 | 2.2 | 98 | 11
16 | COC(=O)Nc1nc2ccc(Oc3ccc(NC(=O)Nc4cc(C(F)(F)F)ccc4F)cc3)cc2s1.Cl [GW693917A] | 1 | 89 | 11 | 65 | 2.4 | 2.4 | 15 | 52 | 97 | 100 | 81 | 91 | 71 | 100 | 84 | 100 | 99 | 76 | 51 | 87
17 | NS(=O)(=O)c1ccc(Nc2ncc(-c3ccccc3)o2)cc1 [GW572399X] | 9.2 | 21 | 14 | 2 | 11 | 100 | 100 | 100 | 99 | 80 | 100 | 100 | 100 | 100 | 100 | 99 | 83 | 100 | 100 | 100
18 | CC1=C(C(=O)Nc2ccc3[nH]ncc3c2)C(c2ccc(Cl)c(Cl)c2)CC(=O)N1 (stereo not shown) [GSK299115A] | 78 | 100 | 93 | 100 | 100 | 100 | 63 | 70 | 95 | 100 | 89 | 16 | 20 | 100 | 99 | 100 | 100 | 84 | 81 | 72
19 | COc1cc(C=NNc2ncnc3c2cnn3-c2ccccc2)ccc1O [GW513184X] | 63 | 27 | 72 | 100 | 34 | 97 | 100 | 90 | 100 | 49 | 100 | 100 | 100 | 28 | 84 | 7.7 | 87 | 100 | 78 | 43
20 | CN(C)c1cc2c(Nc3ccc4c(cnn4Cc4ccccc4)c3)ncnc2cn1 [GW282974X] | 79 | 100 | 95 | 93 | 73 | 100 | 100 | 90 | 76 | 100 | 78 | 100 | 86 | 100 | 97 | 98 | 100 | 82 | 57 | 78
